From PubChem BioAssay (NCATS)
Unmarked numbers belong to inactive results. Inconclusive results are not listed. Where a call stands in place of a potency, no number is given. Activity calls are given as the source filed them. Calls come from the whole dose curve; as a rule, active = well fitted curve in the direction sought with a large enough effect; inconclusive = small, poorly fitted or top-dose-only effect, or another doubt; inactive = no such curve, though single readings can be large; an effect the other way counts as inactive or inconclusive.

How the values were obtained:
[1] = SW1088 Cancer Cell Toxicity qHTS against the NCATS CANVASS Library (AID 1347350); note: nearly all actives have a fitted effect of over 75% in size; note: potency is the fitted concentration of half-maximal effect
Outline: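 Per well, 1000 cells; exposure 72 h with compound at 11 final concentrations; readout CellTiter-Glo luminescence.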

[2] = HEK293 18hr Apoptosis Induction qHTS against the NCATS CANVASS Library (AID 1347357)
Outline: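 Caspase-3/7 luminescence (DEVD substrate, Caspase-Glo) after 18 h compound exposure of HEK293 cells, 500 cells/well; 11-point series; doxorubicin titration as control.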

[3] = HPAF-II 12hr Apoptosis Induction qHTS against the NCATS CANVASS Library (AID 1347358)
Outline: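 Caspase-Glo 3/7 luminescence (DEVD substrate) reports caspase activity in HPAF-II cells after 12 h compound treatment at 37 degrees C. Compounds were tested in an 11-point series. Doxorubicin served as control.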

[4] = HEK293 24hr Apoptosis Induction qHTS against the NCATS CANVASS Library (AID 1347359)
Outline: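 HEK293 cells (500/well, DMEM + 10% FBS) were exposed to compounds in an 11-point series for 24 hours at 37 degrees C, then caspase-3/7 activity was read by Caspase-Glo DEVD luciferase luminescence after 15 min.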

[5] = HPAF-II 18hr Apoptosis Induction qHTS against the NCATS CANVASS Library (AID 1347360)
Outline: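 Caspase-Glo 3/7 luminescence (DEVD substrate) after 15 min RT; HPAF-II, 500 cells/well, 18 h compound exposure at 37 degrees C, qHTS series; doxorubicin control 0.1nM - 4uM.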

[6] = HEK293 12hr Apoptosis Induction qHTS against the NCATS CANVASS Library (AID 1347361)
Outline: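 500 HEK293 cells/well; cpds pin-transferred, 11-pt conc series; 12 h, 37 degrees C/5% CO2; Caspase-Glo 3/7 added, 15 min RT dark; luminescence.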

[7] = target: Luciferin 4-monooxygenase (Photinus pyralis) (UniProt P08659); test: Firefly luciferase counterscreen qHTS: Assay Interference Panel against the NCATS CANVASS Library (AID 1347363); note: series mostly up to about 57 µM
Outline: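 Purified P. pyralis luciferase was added to compounds (11-point series) preincubated 15 min at room temperature with substrate containing 0.013 mM D-luciferin and 0.013 mM ATP; luminescence was read after 5 min.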

[8] = KB-3-1 Cancer Cell Toxicity qHTS against the NCATS CANVASS Library (AID 1347366); note: nearly all actives have a fitted effect of over 75% in size
Outline: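 500 KB-3-1 cells/well; compounds pin-transferred, 11-pnt series; 72 hr, 37C/5% CO2; CellTiter-Glo, 10 min RT; luminescence read-out.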

[9] = G06 Cancer Cell Toxicity qHTS against the NCATS CANVASS Library (AID 1347368); note: nearly all actives have a fitted effect of over 60% in size; note: potency is the fitted concentration of half-maximal effect
Outline: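 ATP luminescence (CellTiterGlo) readout of cytotoxicity. Canine G06 glioma cells, 500/well, 72 hr incubation at 37C with compounds; bortezomib titration served as control.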

[10] = MCF7 Cancer Cell Toxicity qHTS against the NCATS CANVASS Library (AID 1347369)
Outline: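 Luminescent ATP signal (CellTiterGlo) served as the cytotoxicity read-out after MCF7 breast cancer cells had been incubated 72 hr at 37C with natural products in an 11-point titration.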

[11] = J3T Cancer Cell Toxicity qHTS against the NCATS CANVASS Library (AID 1347371)
Outline: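 Dog glioma J3T, 500 cells/well; cpd 11-pt qHTS; 72 hr, 37C/5% CO2; CellTiterGlo ATP luminescence readout.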

[12] = target: Nuclear receptor subfamily 1 group I member 3 (Homo sapiens) (UniProt Q14994); test: qHTS for Constitutive Androstane Receptor (CAR) Antagonist screened against the NCATS CANVASS Library (AID 1347372);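 note: cells stimulated with 50 nM CITCO agonist so inhibition reflects antagonism; series mostly up to about 46 µM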
Outline: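 Cells were seeded and left 4hr to attach, then received compound at 11 concentrations and 50 nM CITCO. Following 24hr incubation, fluorescence viability and luciferase luminescence were read sequentially.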

[13] = target: Nuclear receptor subfamily 1 group I member 3 (Homo sapiens) (UniProt Q14994); test: qHTS for Constitutive Androstane Receptor (CAR) Agonist screened against the NCATS CANVASS Library (AID 1347373);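 note: every well also contained 1.5 µM PK11195 alongside the test compound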; note: potency is the fitted concentration of half-maximal effect
Outline: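 Luciferase read-out (ONE-Glo, 30 min RT) of CYP2B6-2.2kb promoter activity in double-stable HepG2-hCAR cells after 24hr compound exposure with 1.5uM PK11195 present; viability measured first by CellTiter-Fluor.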

[14] = 10-beta competent E. coli microbial cell viability qHTS against the NCATS CANVASS Library (AID 1347376); note: series mostly up to about 46 µM
Outline: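 Luminescence from BacTiter-Glo ATP detection served as the viability read-out; bacteria (0.2 OD) had been incubated overnight at 37C with pin-transferred compounds at 11 concentrations.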

[15] = DH5-alpha competent E. coli microbial cell viability qHTS against the NCATS CANVASS Library (AID 1347377); conditions: outcome: dose series up to 46.1 µM unless noted
Outline: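 Luminescent ATP read-out (BacTiter-Glo, 20 min RT) after overnight 37C culture of DH5-alpha E. coli with compounds; daunomycin control at 0.2 nM–9.2 uM final.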

[16] = qHTS for H2AX Agonists against the NCATS CANVASS Library (AID 1347378)
Outline: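 TR-FRET readout (ex 320 nm, em 665/620 nm ratio) of phospho-H2AX (S139) in CHO-K1 lysates. Cells treated 3 hr at 37C with compound titration, 0.76% DMSO; lysis 30 min, antibody detection 24 hr at RT.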

[17] = qHTS for Inflammasome Signaling Inhibitors: IL-1-beta AlphaLISA screen against the NCATS CANVASS Library (AID 1347379);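 note: human THP-1 cells primed with LPS then triggered with ATP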
Outline: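 THP-1, 1 hr compound pre-incubation, then LPS 250 ng/mL + ATP 1.25 mM (final); 16 hr total with compound; IL-1B AlphaLISA, ex 680/em 615 nm; 11-point qHTS, up to 57.5 uM final.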

[18] = Inflammasome Signaling qHTS Counterscreen: IL-1-beta AlphaLISA counterscreen against the NCATS CANVASS Library (AID 1347381);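 note: cell-free check with purified IL-1β in medium and no THP-1 cells; series mostly up to about 57 µM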
Outline: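 Here, no cellular stimulation occurs; compounds in an 11-point series meet 4 pg purified IL-1-beta directly. Bead-based AlphaLISA detection follows (1 h acceptor/antibody, then 30 min donor, dark, room temperature), with excitation at 680 nm.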

[19] = qHTS assay for small molecule disruptors of mitochondrial membrane potential screened against the NCATS CANVASS Library (AID 1347389); note: nearly all actives have a fitted effect of over 60% in size; note: potency is the fitted concentration of half-maximal effect
Outline: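 Red/green fluorescence ratio read-out: J-aggregates ex 540/em 590 nm, monomers ex 490/em 535 nm. HepG2, 1 hr compound treatment, then 30 min Mito-MPS dye at 37C. 11-pt qHTS concentration series.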

[20] = qHTS for inhibitors of Wild type Zika virus screened against the NCATS CANVASS Library (AID 1347396);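 note: ATP luminescence of surviving cells so rescue from viral cell killing; series mostly up to about 46 µM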
Outline: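 Vero 766 (African green monkey) cells, 1000 per well, attached overnight, then compounds were added in an 11-point series before wild-type Zika virus infection. After 72 h at 37C, cell viability was read as CellTiter Glo luminescence.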

Sequence of Luciferin 4-monooxygenase (Photinus pyralis) (P08659 whole entry, looked up): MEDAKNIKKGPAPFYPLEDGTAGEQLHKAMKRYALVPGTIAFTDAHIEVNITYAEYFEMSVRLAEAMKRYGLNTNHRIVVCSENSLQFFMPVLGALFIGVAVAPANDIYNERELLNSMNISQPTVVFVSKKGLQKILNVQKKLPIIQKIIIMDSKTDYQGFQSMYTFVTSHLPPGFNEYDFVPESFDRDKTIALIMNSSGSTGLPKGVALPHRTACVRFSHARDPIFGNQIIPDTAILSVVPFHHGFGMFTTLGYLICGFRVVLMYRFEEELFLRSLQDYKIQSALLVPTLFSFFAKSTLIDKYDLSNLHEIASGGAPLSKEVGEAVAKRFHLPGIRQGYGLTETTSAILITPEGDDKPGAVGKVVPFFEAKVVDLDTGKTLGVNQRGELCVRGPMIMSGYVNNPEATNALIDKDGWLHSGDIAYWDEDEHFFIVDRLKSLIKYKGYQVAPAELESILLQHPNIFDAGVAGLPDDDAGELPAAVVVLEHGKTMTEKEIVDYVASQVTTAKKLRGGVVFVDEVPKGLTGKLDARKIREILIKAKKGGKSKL
Sequence of Nuclear receptor subfamily 1 group I member 3 (Homo sapiens) (Q14994 whole entry, looked up): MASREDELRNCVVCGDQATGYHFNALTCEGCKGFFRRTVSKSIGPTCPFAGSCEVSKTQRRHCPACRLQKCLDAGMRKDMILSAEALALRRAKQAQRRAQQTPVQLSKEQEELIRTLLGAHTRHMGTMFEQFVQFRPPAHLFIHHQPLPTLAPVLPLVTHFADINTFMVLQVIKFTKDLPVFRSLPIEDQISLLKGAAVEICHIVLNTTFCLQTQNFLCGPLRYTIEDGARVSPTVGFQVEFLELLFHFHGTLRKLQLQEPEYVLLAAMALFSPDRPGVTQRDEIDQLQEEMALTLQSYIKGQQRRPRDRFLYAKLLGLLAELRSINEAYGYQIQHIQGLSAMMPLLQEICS

Compound	Potency [1]	Potency [2]	Potency [3]	Potency [4]	Potency [5]	outcome [6]	Potency [7]	Potency [8]	Potency [9]	Potency [10]	Potency [11]	Potency [12]	Potency [13]	outcome [14]	outcome [15]	Potency [16]	Potency [17]	outcome [18]	Potency [19]	outcome [20]
C=C[C@]1(C)CC[C@@H]([C@H](C)C(=O)CC=C(C)C)O1	inactive	inactive	inactive	inactive	inactive	inactive	inactive	inactive	inactive	inactive	inactive	inactive	inactive	inactive	inactive	inactive	inactive	inactive	inactive	inactive
COC(=O)c1cccc2oc(-c3cccc4oc(-c5c(C)cccc5O)nc34)nc12	0.168 µM (active)	inactive	inactive	inactive	inactive	inactive	inactive	inactive	–	inactive	inactive	inactive	–	inactive	–	inactive	inactive	inactive	–	inactive
C=C1[C@@]2(C)CC3C4(C)CCC(O)C(C)(C)C4CCC3(C)[C@]1(C(=O)OC)C(=O)C(C)(O)C2=O (stereo partly specified)	inactive	inactive	inactive	inactive	inactive	inactive	inactive	inactive	inactive	inactive	inactive	inactive	inactive	inactive	inactive	inactive	inactive	inactive	inactive	inactive
CC1=C(C)C(=O)OC(C(C)C2(O)CCC3C4C5OC5C5(O)CC=CC(=O)C5(C)C4CCC32C)C1 (stereo unspecified)	inactive	inactive	inactive	inactive	inactive	inactive	inactive	inactive	23.5 µM (active)	inactive	inactive	inactive	–	inactive	–	inactive	inactive	inactive	inactive	inactive
COc1cc2oc3ccccc3c(=O)c2cc1OC	inactive	inactive	inactive	inactive	inactive	inactive	–	inactive	–	inactive	inactive	inactive	38.2 µM (active)	inactive	inactive	inactive	–	inactive	inactive	inactive
COc1ccc([C@@H]2c3cc4c(cc3C(=O)C(C)C2C)OCO4)cc1OC (stereo partly specified)	inactive	inactive	inactive	inactive	inactive	inactive	inactive	inactive	inactive	inactive	inactive	inactive	–	inactive	inactive	inactive	inactive	inactive	inactive	inactive
C[C@H](c1cnc(N)[nH]1)c1ccc(O)c2[nH]cc(-c3cnc(-c4c[nH]c5ccccc45)c(=O)[nH]3)c12	inactive	inactive	inactive	inactive	inactive	inactive	inactive	inactive	–	inactive	inactive	inactive	inactive	inactive	–	inactive	–	–	–	inactive
COC1C(C)OC(OCC23C[C@@H]4[C@H](C)CC[C@H]4C4(C=O)CC2C=C(C(C)C)C34C(=O)O)[C@@H](O)[C@H]1O (stereo partly specified)	inactive	inactive	inactive	inactive	inactive	inactive	inactive	inactive	inactive	inactive	inactive	inactive	inactive	inactive	inactive	inactive	inactive	inactive	inactive	inactive
C=C1C[C@]23C=CC(=O)[C@@](C)(CCCC(C)C(=O)N[C@@H](CO)C(=O)O)[C@@H]2C[C@@H]1CC3 (stereo partly specified)	inactive	inactive	inactive	inactive	inactive	inactive	inactive	inactive	inactive	inactive	inactive	inactive	inactive	inactive	inactive	inactive	inactive	inactive	inactive	inactive
C[C@H](CCC(O)C(C)(O)CO)[C@@]1(O)CC[C@@]2(C)C3=C(CC[C@@]21C)[C@@]1(C)CCC(OC(=O)CCC(=O)O)C(C)(C)[C@@H]1CC3 (stereo partly specified)	–	inactive	–	inactive	inactive	inactive	inactive	inactive	inactive	inactive	inactive	inactive	inactive	inactive	inactive	–	inactive	inactive	–	–
O=C1c2c(O)cc(O)cc2OC(c2ccc(O)cc2)C1O (stereo unspecified)	inactive	inactive	inactive	inactive	inactive	inactive	inactive	inactive	inactive	inactive	inactive	inactive	inactive	inactive	inactive	–	inactive	inactive	11.7 µM (active)	inactive
CC(C)[C@@H]1CC(=O)c2coc3c2[C@H]1C[C@@H](C)C3=O	–	inactive	inactive	inactive	inactive	inactive	inactive	–	inactive	inactive	inactive	inactive	inactive	inactive	inactive	inactive	inactive	inactive	–	inactive
